The text below walks through data of the supplement of paper PMC8285479.

For this experiment, the system named is NCI-H1944. Description: normalised cell viability (NPI; 0 = phenylarsine oxide control, 1 = DMSO control) (fraction of DMSO control); NCI-H1944 is a non-small cell lung cancer line; higher = more viable cells (less compound toxicity). Particulars: 6 days.
[1] abbreviates: glucocorticoid arm: hydrocortisone 2.75 uM co-treatment, compound 1 µM.
[2] abbreviates: glucocorticoid arm: hydrocortisone 2.75 uM co-treatment, compound 5 µM.
Where [3] appears, read: glucocorticoid arm: hydrocortisone 2.75 uM pre-treated 2 days and continued, compound 1 µM.
Where [4] appears, read: glucocorticoid arm: hydrocortisone 2.75 uM pre-treated 2 days and continued, compound 5 µM.
The mark [5] stands for this setting: glucocorticoid arm: vehicle, compound 1 µM.
The mark [6] stands for this setting: glucocorticoid arm: vehicle, compound 5 µM.

± gives the standard deviation of the averaged measurements. Whole data set: some 1,900 compounds, median “normalised cell viability (NPI; 0 = phenylarsine oxide control, 1 = DMSO control)” near 1, cut for the lowest 2% near 0.039. The entries come from a sample that favours the lowest values as a whole.
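Further: CTB read-out in 384-well plates, triplicate wells, NPI normalised per plate against 1 µM phenylarsine oxide (0) and 0.1% DMSO (1) controls.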

Take `CO[C@H](C(=O)[C@@H](O)[C@@H](C)O)[C@@H]1Cc2cc3cc(O[C@H]4C[C@@H](O[C@H]5C[C@@H](O)[C@H](O)[C@@H](C)O5)[C@H](O)[C@@H](C)O4)c(C)c(O)c3c(O)c2C(=O)[C@H]1O[C@H]1C[C@@H](O[C@H]2C[C@@H](O[C@H]3C[C@](C)(O)[C@H](O)[C@@H](C)O3)[C@@H](O)[C@@H](C)O2)[C@H](O)[C@@H](C)O1` [Plicamycin]: the normalised cell viability is 0.0675 ± 0.0023 under setting [1]; 0.0276 ± 0.0011 under setting [2]; 0.102 ± 0.0097 under setting [3]; 0.0631 ± 0.0043 under setting [4]; 0.0202 ± 0.0011 under setting [5]; 0.011 ± 0.0021 under setting [6].
`CC1(C2CCCC2)Cc2cc(OCC(=O)O)c(Cl)c(Cl)c2C1=O` (configuration not stated): the normalised cell viability by setting is: under setting [1], 0.983 ± 0.014; under setting [2], 0.982 ± 0.037; under setting [3], 0.9883 ± 0.0072; under setting [4], 0.986 ± 0.084; under setting [5], 0.998 ± 0.011; under setting [6], 0.9853 ± 0.0067.
On to `Cc1ccc([N+](=O)[O-])cc1S(=O)(=O)N(C)C`, for which the normalised cell viability was 1 ± 0.018 under setting [1]; 0.9945 ± 0.0095 under setting [2]; 1 ± 0.011 under setting [3]; 0.978 ± 0.028 under setting [4]; 1.004 ± 0.0094 under setting [5]; 1.007 ± 0.0052 under setting [6].
In the case of `Cc1ccc([N+](=O)[O-])cc1S(=O)(=O)N(C)/N=C/c1cnc2ccc(Br)cn12`, the normalised cell viability under setting [1] came out at 0.025 ± 0.0023; the normalised cell viability under setting [2] worked out at 0.0304 ± 0.0032; the normalised cell viability under setting [3] was found to be 0.0674 ± 0.0086; the normalised cell viability under setting [4] is 0.0802 ± 0.022; the normalised cell viability under setting [5] was 0.0104 ± 0.005; the normalised cell viability under setting [6] came to 0.00623 ± 0.0011.
As to `CCCCC/C=C\C[C@@H](O)/C=C/c1cccc(C[C@@H](O)CCCCO)n1`, the normalised cell viability by setting is: under setting [1], 1.005 ± 0.0081; under setting [2], 1.05 ± 0.04; under setting [3], 1.01 ± 0.015; under setting [4], 1.04 ± 0.011; under setting [5], 1.013 ± 0.0058; under setting [6], 1.027 ± 0.0058.
As to `OC[C@H]1O[C@@H](n2cnc3c(N[C@H]4CCC[C@@H]4O)ncnc32)[C@H](O)[C@@H]1O`, the normalised cell viability under setting [1] was found to be 1.017 ± 0.0058; the normalised cell viability under setting [2] worked out at 1.01 ± 0.027; the normalised cell viability under setting [3] came out at 1.01 ± 0.01; the normalised cell viability under setting [4] is 1.01; the normalised cell viability under setting [5] amounted to 0.993 ± 0.015; the normalised cell viability under setting [6] was determined as 0.9927 ± 0.0095.
Consider `CC[n+]1c(/C=C/C=C2/N(C)c3ccccc3C2(C)C)sc2ccccc21`, for which the normalised cell viability under setting [1] is 0.467 ± 0.026; the normalised cell viability under setting [2] is 0.434 ± 0.017; the normalised cell viability under setting [3] was 0.901 ± 0.032; the normalised cell viability under setting [4] is 0.798 ± 0.02; the normalised cell viability under setting [5] worked out at 0.237 ± 0.0069; the normalised cell viability under setting [6] came to 0.112 ± 0.0067.
On to `NC(N)=N[C@@H](CCC(=O)O)C(=O)O` [alpha-Guanidinoglutaric acid], for which the normalised cell viability runs as follows: under setting [1], 1.01 ± 0.01; under setting [2], 0.983 ± 0.01; under setting [3], 1.006 ± 0.0063; under setting [4], 1.01 ± 0.021; under setting [5], 0.9917 ± 0.0038; under setting [6], 1.002 ± 0.0072.
`CCCCCCCCOc1ccccc1C(=O)Nc1ccc(C(=O)OCC[N+](C)(CC)CC)cc1` [Otilonium Bromide]: the normalised cell viability turned out to be 1.03 ± 0.01 under setting [1]; 1.03 ± 0.026 under setting [2]; 1.01 ± 0.026 under setting [3]; 1.03 ± 0.025 under setting [4]; 1.007 ± 0.0058 under setting [5]; 1.003 ± 0.0058 under setting [6].
In the case of `CC[C@@H]1C(=O)N(C)c2cnc(Nc3ccc(C(=O)NC4CCN(C)CC4)cc3OC)nc2N1C1CCCC1`, the normalised cell viability reads like this: under setting [1], 0.535 ± 0.026; under setting [2], 0.4 ± 0.057; under setting [3], 0.797 ± 0.042; under setting [4], 0.592 ± 0.083; under setting [5], 0.0889 ± 0.011; under setting [6], 0.0658 ± 0.0046.
Consider `CC[C@@H]1C(=O)N(C)c2cnc(Nc3ccc(C(=O)N[C@H]4CC[C@H](N5CCN(CC6CC6)CC5)CC4)cc3OC)nc2N1C(C)C` [BI6727 (Volasertib)], for which the normalised cell viability is, setting by setting: under setting [1], 0.346 ± 0.023; under setting [2], 0.201 ± 0.025; under setting [3], 0.58 ± 0.017; under setting [4], 0.213 ± 0.15; under setting [5], 0.0771 ± 0.019; under setting [6], 0.0219 ± 0.0034.
Turning to `COc1cc(C(=O)NC2CCN(C)CC2)ccc1Nc1ncc2c(n1)N(C1CCCC1)CC(F)(F)C(=O)N2C`, the normalised cell viability amounted to 0.354 ± 0.024 under setting [1]; 0.359 ± 0.031 under setting [2]; 0.73 ± 0.022 under setting [3]; 0.7627 ± 0.007 under setting [4]; 0.066 ± 0.0089 under setting [5]; 0.0695 ± 0.004 under setting [6].
